The supplement of paper PMC10338343
± gives the standard deviation.

What was measured:
[1] = tested on: MILI (PIWIL2) piRISC loaded with L1MC piRNA (26 nt); experiment: pre-steady-state target cleavage rate (min^-1); guide: L1MC piRNA 5'p-UAACUAAAUACUAUGCAAGCUGUAGG; higher = faster piRNA-guided slicing of the target
Method in brief: (§1)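 A transcribed, DNA-blocked target RNA library (0.1 nM) and 1 nM active affinity-purified piRISC bearing one synthetic guide were incubated in HEPES–potassium acetate buffer at 33 °C for 0–8 or 0–960 min, either with or without 500 nM GTSF1 partner protein. Uncleaved targets were sequenced, normalised to depth and to weakly complementary targets, and pooled over three trials, with k3 capped at 0.0001 min^-1. The pre-steady-state cleavage rate was derived with a burst-and-steady-state fit.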

[2] = tested on: EfPiwi piRISC loaded with L1MC piRNA (26 nt); experiment: pre-steady-state target cleavage rate (min^-1); auxiliary factor: 500 nM Ephydatia muelleri Gtsf1; guide: L1MC piRNA 5'p-UAACUAAAUACUAUGCAAGCUGUAGG; MIWI and MILI are mouse PIWI proteins and EfPiwi is from a freshwater sponge; tags in brackets are library labels; higher = faster piRNA-guided slicing of the target
Method in brief: as §1

[3] = auxiliary factor: 500 nM mouse GTSF1
[4] = auxiliary factor: none (no GTSF1)

Row | Sequence | pre-steady-state target cleavage rate [1, 3] | pre-steady-state target cleavage rate [1, 4] | pre-steady-state target cleavage rate [2]
1 | UCCUGGAUGUGCUGGCAUAGUAUUUAGUUA | 0.118 ± 0.012 | 0.0112 ± 0.0037 | 0.00525 ± 0.0029
2 | UCCUCCAUGAGCUUGCAUAGUAUUUAGUAA | 0.169 ± 0.018 | 0.00406 ± 0.0021 | 0.00588 ± 0.0024
3 | UCCUGCUACAGCUUGAUAGUAUUUAGUUA | 0.133 ± 0.017 | 0.00396 ± 0.0021 | 0.00658 ± 0.0031
4 | UCCUACUACAGCUUGCAUAGUAUUUAGUUA | 0.294 ± 0.02 | 0.00883 ± 0.0027 | 0.0579 ± 0.018
5 | UCCUGGUACAGCUUGGAUAGUAUUUAGUUA | 0.206 ± 0.024 | 0.0152 ± 0.0038 | 0.0049 ± 0.0027
6 | UCCUCCUACAGCUUCGCAUAGUAUUUAGUUA | 0.282 ± 0.015 | 0.00644 ± 0.0025 | 0.121 ± 0.032
7 | UCCUGGAACAGCUAGCUUAGUAUUUAGUUA | 0.186 ± 0.015 | 0.0065 ± 0.0023 | 0.00846 ± 0.0037
8 | UCCUCCAACAGGUUGCAUAGUAUUUAGUUA | 0.28 ± 0.011 | 0.00862 ± 0.0019 | 0.0491 ± 0.011
9 | UCCUCCUACAGGAAGCAUAGUAUUUAGUUA | 0.292 ± 0.011 | 0.00603 ± 0.0024 | 0.0159 ± 0.0041
10 | UCCUGGAACAGGUUGCAUAGUAUUUUGUUA | 0.132 ± 0.018 | 0.00924 ± 0.0022 | 0.00366 ± 0.0015
11 | UCCUGGAUCACCUUGCAUAGUAAUUAGUUA | 0.198 ± 0.03 | 0.00446 ± 0.0029 | 0.123 ± 0.049
12 | UCCUGCUACACCAUGCAUAGUAUUUAGUUA | 0.223 ± 0.015 | 0.00794 ± 0.0027 | 0.00582 ± 0.003
13 | UCCUCCUACAGCUUAGCAUAGUAUUUAGUUA | 0.314 ± 0.017 | 0.0112 ± 0.0024 | 0.0919 ± 0.025
14 | UCCUGGAUGUCCUUGCAUAGUAUUAAGUUA | 0.116 ± 0.019 | 0.00289 ± 0.0026 | 0.00404 ± 0.0034
15 | UCCUGCUACAGCUUGCAUAGUAUUUAUUUA | 0.148 ± 0.03 | 0.00466 ± 0.0021 | 0.0055 ± 0.0037
16 | UCCUGGUAGUGCUUGCAUAGUAUUUAGUAA | 0.191 ± 0.032 | 0.00505 ± 0.0031 | 0.00326 ± 0.0024
17 | UCCUGGUAGUCCUUGCAUAGUAUUUAGUAA | 0.113 ± 0.025 | 0.00362 ± 0.003 | 0.00627 ± 0.0035
18 | UCCUCCUUCAGCUUGCAUUGUAUUUAGUUA | 0.226 ± 0.019 | 0.00662 ± 0.002 | 0.0307 ± 0.0077
19 | UCCUCCAACACCUUGCAUAGUAUUUAGUUA | 0.192 ± 0.022 | 0.00554 ± 0.0024 | 0.00954 ± 0.0038
20 | UCCUGGAUGUCGUUUGCAUAGUAUUUAGUUA | 0.13 ± 0.013 | 0.00976 ± 0.0036 | 0.0445 ± 0.013
21 | UCCUCCUACAGCUUGCAUAGUAUUUAGUUC [g2:g26:cont:t1C] | 0.283 ± 0.016 | 0.0143 ± 0.0047 | 0.146 ± 0.035
22 | UCCUGGAUGAGCUUGCCUAGUAUUUAGUUA | 0.194 ± 0.014 | 0.00475 ± 0.0027 | 0.00623 ± 0.0037
23 | UCCUGGAUCAGCUGCAUAGUAUUUAGUUA | 0.25 ± 0.015 | 0.00821 ± 0.0027 | 0.0152 ± 0.0053

Row | Sequence | pre-steady-state target cleavage rate [1, 3] | pre-steady-state target cleavage rate [1, 4] | pre-steady-state target cleavage rate [2]
24 | UCCUGGAACUGCUUGCAUAGUAAUUAGUUA | 0.159 ± 0.012 | 0.00625 ± 0.0021 | 0.0039 ± 0.0028
25 | UCCUGGAUGUUCUUGCAUAGUAUUUAGUUA | 0.0709 ± 0.01 | 0.0115 ± 0.003 | 0.173 ± 0.068
26 | UCCUGGAUCAGGUUGCAUAGUAUUAAGUUA | 0.144 ± 0.017 | 0.00601 ± 0.0021 | 0.00407 ± 0.0025
27 | UCCUGGAACUGCUUGGAUAGUAUUUAGUUA | 0.222 ± 0.013 | 0.0109 ± 0.0023 | 0.0527 ± 0.014
28 | UCCUCCAAGAGCUUGCAUAGUAUUUAGUUA | 0.276 ± 0.013 | 0.007 ± 0.0024 | 0.0523 ± 0.014
29 | UCCUGGAUGAGCUUGCUUAGUAUUUAGUUA | 0.17 ± 0.01 | 0.00685 ± 0.0025 | 0.00629 ± 0.0027
30 | UCCUGCUACUGCUUGCAUUGUAUUUAGUUA | 0.211 ± 0.018 | 0.0081 ± 0.0024 | 0.00835 ± 0.0023
31 | UCCUGGAUGAGCAUGCAUAGUAUUUAGUUA | 0.199 ± 0.016 | 0.00939 ± 0.0029 | 0.0207 ± 0.0065
32 | UCCUGCAACAGCUUGCAUUGUAUUUAGUUA | 0.262 ± 0.018 | 0.0076 ± 0.0027 | 0.0331 ± 0.0081
33 | UCCUGGUACAGCUUGCAUAGUAUUCUAGUUA | 0.353 ± 0.088 | 0.00551 ± 0.0045 | 0.0044 ± 0.003
34 | UCCUGGAACAGCUUGCUAAGUAUUUAGUUA | 0.129 ± 0.015 | 0.00361 ± 0.0028 | 0.00374 ± 0.0032
35 | UCCUGGAACAGCUUGCAAAGUAUUUAGAUA | 0.085 ± 0.014 | 0.00298 ± 0.0022 | 0.0036 ± 0.0024
36 | UCCUGGAUCACGUUGCAUAGUAUUUAGUUA | 0.206 ± 0.019 | 0.00683 ± 0.0026 | 0.0686 ± 0.017
37 | UCCUGCUACAGCUUAGCAUAGUAUUUAGUUA | 0.276 ± 0.014 | 0.0072 ± 0.0026 | 0.0477 ± 0.015
38 | UCCUGGAUGAGCUUGCAUAGUAUUUAGUGUA | 0.261 ± 0.041 | 0.00591 ± 0.0031 | 0.00866 ± 0.0031
39 | UCCUGGAACAGCUUGCAGAGUAUUUAGUUA | 0.193 ± 0.019 | 0.00795 ± 0.0019 | 0.012 ± 0.003
40 | UCCUGGAUGUGCUUGCAUGGUAUUUAGUUA | 0.086 ± 0.014 | 0.0124 ± 0.0032 | 0.0043 ± 0.0042
41 | UCCUGGUACAGGUUGCAUAGUAUUUAGUAA | 0.287 ± 0.04 | 0.00626 ± 0.0028 | 0.00428 ± 0.0022
42 | UCCUGCUUCUGCUUGCAUAGUAUUUAGUUA | 0.199 ± 0.016 | 0.00864 ± 0.0018 | 0.0112 ± 0.0038
43 | UCCUGGAUCGGCUUGCAUAGUAUUUAGUUA | 0.261 ± 0.016 | 0.0131 ± 0.0022 | 0.0523 ± 0.0092
44 | UCCUGGAUGUCCUUGCACAGUAUUUAGUUA | 0.145 ± 0.028 | 0.00389 ± 0.0023 | 0.00454 ± 0.0024
45 | UCCUGGAUCAGCUUGCAUAGUAUUUGGUUA | 0.245 ± 0.018 | 0.0139 ± 0.003 | 0.00498 ± 0.002
46 | UCCUCCUACAGCUUGCAUAGUGUUUAGUUA | 0.211 ± 0.017 | 0.00543 ± 0.0025 | 0.0149 ± 0.0041
